Molecules are shown by their SMILES. Inconclusive results are not listed. Calls of active or inactive are those of the source. Unless noted, calls follow the shape of the full dose curve.

Consider nine compounds from PubChem BioAssay (NCATS).

In test [1] the target is Peroxisome proliferator-activated receptor delta (Homo sapiens) (UniProt Q03181). Briefly: qHTS assay for small molecule agonists of peroxisome proliferator-activated receptor delta signaling (AID 588534).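 Also: 0% = DMSO basal wells and 100% = positive control agonist at 10 µM.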 As to conditions: HEK293T PPARdelta-UAS-bla, beta-lactamase ratio, 18 h; series mostly up to 76.7 µM. The essentials:
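Cells carrying a PPAR-delta beta-lactamase reporter were treated with compounds for 18 h at 37 °C in agonist mode. CCF4 fluorescence was read after 2 h; EC50 and efficacy from Hill fits.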

Test [2] addresses Glucocorticoid receptor (Homo sapiens) (UniProt P04150). The test is described as follows: qHTS assay for small molecule agonists of glucocorticoid receptor signaling (AID 588532; active = well fitted curve in the direction sought with a large enough effect in the signal ratio, with a control signal flat; the % refers to the signal ratio;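 also: 100% = dexamethasone at 0.1 µM and 0% = DMSO only wells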). As to conditions: HeLa MMTV-bla, beta-lactamase ratio, agonist, 18 h; stronger effect = higher value; percent of dexamethasone control, DMSO zero. A digest of the protocol:
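Cells were plated and rested 3-5 h at 37 C, compounds were added in titration and incubated 18 h, then CCF4 substrate was loaded for 2 h at RT before reading blue/green fluorescence. EC50 came from Hill-equation fitting.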

Test [3] is described as follows: qHTS assay for small molecule antagonists of peroxisome proliferator-activated receptor delta signaling (AID 588535; active = well fitted inhibition curve with a large enough effect in the signal ratio, with a control signal flat, not every such curve was filed as active; the % refers to the signal ratio;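 as to max response: cells co-treated with a PPAR-delta agonist as stimulator during compound exposure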). The note with it: HEK293T PPARd-UAS-bla, beta-lactamase FRET ratio, 18 h; 460 nm channel. The essentials: (§1)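 Antagonist-mode beta-lactamase reporter (GeneBLAzer PPAR-delta-UAS-bla) in HEK293T cells, 2% charcoal/dextran FBS, 4000 cells/well. Compound titrations, 18 h at 37 C; CCF4 ratio read, IC50 and efficacy from Hill fits.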

The target of test [4] is Peroxisome proliferator-activated receptor delta (Homo sapiens) (UniProt Q03181). Described as above. The note with it: HEK293T PPARd-UAS-bla, beta-lactamase FRET ratio, 18 h; series mostly up to 76.7 µM. The essentials: as §1
Test [5] has as its target Peroxisome proliferator-activated receptor gamma (Homo sapiens) (UniProt P37231). Briefly: qHTS assay for small molecule agonists of peroxisome proliferator-activated receptor gamma signaling (AID 588536; active = well fitted curve in the direction sought with a large enough effect in the signal ratio, with a control signal flat, not every such curve was filed as active; the % refers to the signal ratio;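 also: 0% = DMSO basal wells and 100% = rosiglitazone at 2 µM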). The note with it: HEK293 PPARg-UAS-bla, beta-lactamase ratio, 16 h, percent of rosiglitazone response, DMSO as zero; series mostly up to 76.7 µM. The essentials:
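Ratiometric blue/green fluorescence (405 nm excitation; 460 and 530 nm emission) from CCF4-loaded HEK293 reporter cells serves as signal. Exposure to test compounds lasts 16 h at 37 C in medium containing 1% charcoal/dextran-treated serum.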

Test [6] shares this target. The test is described as follows: qHTS assay for small molecule antagonists of peroxisome proliferator-activated receptor gamma signaling (AID 588537; active = well fitted inhibition curve with a large enough effect in the signal ratio, with a control signal flat, not every such curve was filed as active; the % refers to the signal ratio; also: potency is read from the fitted curve at half-maximal effect). The note with it: HEK293 PPARg-UAS-bla, beta-lactamase ratio, antagonist mode; series mostly up to 76.8 µM. The essentials: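 PPARγ-UAS-bla HEK293 cells (3000/well) in 1% charcoal/dextran-stripped FBS are treated with compound, then stimulated with 50 nM rosiglitazone for 16 h at 37 °C. Read-out is CCF4 β-lactamase fluorescence after 2 h at RT. IC50 comes from Hill fits normalised to rosiglitazone and DMSO.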

For test [7], the target named is Vitamin D3 receptor (Homo sapiens) (UniProt P11473). Briefly: qHTS assay for small molecule antagonists of vitamin D receptor signaling (AID 588541).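 Also: receptor activated by calcitriol during compound treatment; % is scaled to controls: 0 for no effect and ±100 for the full control effect.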 As to conditions: HEK293T VDR-UAS-bla, beta-lactamase ratio, antagonist mode; series mostly up to 76.7 µM. The essentials: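 VDR-UAS-bla HEK293T cells in 2% charcoal-stripped FBS were stimulated with 1-alpha,25-dihydroxyvitamin D3 (3 nM final) plus compound for 16 h at 37 C. The beta-lactamase CCF4 readout was normalized to 50 nM agonist and DMSO, and Hill fits gave IC50.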

For test [8] the target is unchanged. The test is described as follows: qHTS assay for small molecule agonists of vitamin D receptor signaling (AID 588543).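 Also: 0% = DMSO basal and 100% = reference agonist control.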 The note with it: HEK293T VDR-UAS-bla, beta-lactamase ratio, 16 h; series mostly up to 76.8 µM. A digest of the protocol:
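GeneBLAzer VDR-UAS-bla HEK293T cells in 2% charcoal-stripped FBS medium were dosed with compound titrations for 16 h at 37 °C; CCF4 β-lactamase readout (405 nm ex, 460/530 nm em). EC50 and efficacy from Hill fits, normalized to 50 nM calcitriol (100%) and DMSO (0%).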

Test [9] concerns the target Thyroid hormone receptor beta (Homo sapiens) (UniProt P10828). Briefly: qHTS assay for small molecule agonists of thyroid hormone receptor beta signaling (AID 588545).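 Also: 0% = DMSO only and 100% = 10 nM T3.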 The note with it: TR-UAS-bla GripTite HEK 293, beta-lactamase ratio, agonist mode, 18 h, percent of T3 response, DMSO as zero; series mostly up to 76.7 µM. A digest of the protocol:
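Beta-lactamase reporter activity under TR response element control is measured in HEK 293 cells after 18 hrs compound exposure. Signal is ratiometric CCF4 fluorescence, 460/530 nm.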

Test [10] is described as follows: qHTS assay for small molecule antagonists of retinoid X receptor alpha signaling (AID 588546; active = well fitted inhibition curve with a large enough effect in the signal ratio, with a control signal flat, not every such curve was filed as active; the % refers to the signal ratio; also: potency is read from the fitted curve at half-maximal effect;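 as to max response: cells stimulated with 9-cis-retinoic acid as agonist; % is scaled to controls: 0 for no effect and ±100 for the full control effect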). The note with it: HEK293T RXRa-UAS-bla, beta-lactamase ratio, antagonist mode; measured here: W530 green channel, cytotoxicity proxy. The essentials:
(§2)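 Beta-lactamase reporter inhibition, read as CCF4 fluorescence ratio (ex 405, em 460/530 nm) after 2 h at RT. HEK293T UAS-bla cells, 2500/well, were stimulated with 9-cis-RA at 500 or 100 nM final alongside test compound for 18 h at 37 C.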

For test [11], the target named is Retinoic acid receptor RXR-alpha (Homo sapiens) (UniProt P19793). The description is as above. The note with it: HEK293T RXRa-UAS-bla, beta-lactamase ratio, antagonist mode. The essentials: as §2
Test [12] addresses Voltage-gated inwardly rectifying potassium channel KCNH2 (Homo sapiens) (UniProt Q12809). The test is described as follows: qHTS Assay for Small Molecule Inhibitors of the Human hERG Channel Activity (AID 588834; active = well fitted inhibition curve with a large enough effect;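 also: top concentration of the series differs between compounds; % is scaled to controls: 0 for no effect and ±100 for the full control effect; lower thallium flux fluorescence means stronger hERG block; nearly all actives have a fitted effect of over 50% in size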). The note with it: U2OS BacMam hERG, FluxOR thallium flux fluorescence; series mostly up to 46.1 µM. The essentials: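 U2OS cells transduced with hERG via BacMam (MOI ~100), plated 2000/well, loaded with FluxOR thallium dye, compound ~10 min, then stimulation buffer; fluorescence decrease read kinetically; AC50 from Hill fits.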

Test [13] concerns the target Luciferin 4-monooxygenase (Photinus pyralis) (UniProt P08659). Briefly: Biochemical firefly luciferase enzyme assay for NPC (AID 624030; active = well fitted inhibition curve with a large enough effect;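 also: purified P. pyralis luciferase at 10 nM with luciferin and ATP substrate; 0% = DMSO and -100% = full luciferase inhibition by PTC124 control; nearly all actives have a fitted effect of over 70% in size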). As to conditions: purified P. pyralis luciferase, luminescence, 5 min; series mostly up to 58.6 µM. A digest of the protocol:
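Purified P. pyralis luciferase at 10 nM in 50 mM Tris Acetate (final), luminescence read within 5 minutes of enzyme addition to compounds. Activity normalised to PTC124 versus DMSO; concentration-response curves classed by r2, magnitude and activity.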

Test [14] addresses Glucocorticoid receptor (Homo sapiens) (UniProt P04150). The test is described as follows: qHTS assay for small molecule antagonists of glucocorticoid receptor signaling (AID 588533; active = well fitted inhibition curve with a large enough effect in the signal ratio, with a control signal flat, not every such curve was filed as active; the % refers to the signal ratio; also: potency is read from the fitted curve at half-maximal effect). The note with it: HeLa MMTV-bla, GRE beta-lactamase ratio, antagonist mode, 18 h; series mostly up to 76.8 µM. A digest of the protocol: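 Antagonist-mode qHTS: compound titrations added to GRE-bla HeLa cells, then dexamethasone 2 nM final; 18 h, 37 C. CCF4 FRET fluorescence normalized to dexamethasone and DMSO; IC50 from Hill fit.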

Glucocorticoid receptor (Homo sapiens), sequence (P04150 whole entry, looked up): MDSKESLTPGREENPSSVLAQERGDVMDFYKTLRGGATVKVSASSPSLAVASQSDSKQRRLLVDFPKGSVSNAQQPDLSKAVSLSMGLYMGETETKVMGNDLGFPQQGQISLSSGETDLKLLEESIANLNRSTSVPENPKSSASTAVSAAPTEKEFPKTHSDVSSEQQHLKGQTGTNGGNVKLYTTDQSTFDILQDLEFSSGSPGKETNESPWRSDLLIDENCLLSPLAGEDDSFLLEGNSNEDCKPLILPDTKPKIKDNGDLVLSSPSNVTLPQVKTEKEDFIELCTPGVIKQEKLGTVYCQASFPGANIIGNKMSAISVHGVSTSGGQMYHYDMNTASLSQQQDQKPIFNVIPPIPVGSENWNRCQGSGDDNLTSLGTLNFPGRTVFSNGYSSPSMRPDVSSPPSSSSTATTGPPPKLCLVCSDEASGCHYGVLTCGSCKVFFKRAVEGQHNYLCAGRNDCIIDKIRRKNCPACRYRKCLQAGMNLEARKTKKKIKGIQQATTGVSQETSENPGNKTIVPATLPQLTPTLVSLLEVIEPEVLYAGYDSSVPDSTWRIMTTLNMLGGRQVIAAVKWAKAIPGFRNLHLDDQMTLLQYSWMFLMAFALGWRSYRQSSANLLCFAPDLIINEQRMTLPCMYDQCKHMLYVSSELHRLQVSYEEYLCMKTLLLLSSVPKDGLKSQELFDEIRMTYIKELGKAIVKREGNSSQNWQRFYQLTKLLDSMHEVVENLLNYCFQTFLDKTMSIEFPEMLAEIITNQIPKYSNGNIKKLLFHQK
Peroxisome proliferator-activated receptor delta (Homo sapiens), sequence (Q03181 whole entry, looked up): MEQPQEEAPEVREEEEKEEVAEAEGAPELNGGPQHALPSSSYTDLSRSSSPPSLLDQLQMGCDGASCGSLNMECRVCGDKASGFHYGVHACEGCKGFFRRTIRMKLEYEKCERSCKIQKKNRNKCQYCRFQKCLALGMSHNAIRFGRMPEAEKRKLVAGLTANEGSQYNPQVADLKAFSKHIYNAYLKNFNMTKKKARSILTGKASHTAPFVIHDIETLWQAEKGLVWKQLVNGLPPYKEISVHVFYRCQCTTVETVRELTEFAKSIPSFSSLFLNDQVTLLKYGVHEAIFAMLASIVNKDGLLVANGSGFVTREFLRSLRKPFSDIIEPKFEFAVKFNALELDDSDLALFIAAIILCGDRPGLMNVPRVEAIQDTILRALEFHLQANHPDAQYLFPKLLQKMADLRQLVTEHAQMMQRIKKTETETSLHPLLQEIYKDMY
Voltage-gated inwardly rectifying potassium channel KCNH2 (Homo sapiens), sequence (Q12809 whole entry, looked up): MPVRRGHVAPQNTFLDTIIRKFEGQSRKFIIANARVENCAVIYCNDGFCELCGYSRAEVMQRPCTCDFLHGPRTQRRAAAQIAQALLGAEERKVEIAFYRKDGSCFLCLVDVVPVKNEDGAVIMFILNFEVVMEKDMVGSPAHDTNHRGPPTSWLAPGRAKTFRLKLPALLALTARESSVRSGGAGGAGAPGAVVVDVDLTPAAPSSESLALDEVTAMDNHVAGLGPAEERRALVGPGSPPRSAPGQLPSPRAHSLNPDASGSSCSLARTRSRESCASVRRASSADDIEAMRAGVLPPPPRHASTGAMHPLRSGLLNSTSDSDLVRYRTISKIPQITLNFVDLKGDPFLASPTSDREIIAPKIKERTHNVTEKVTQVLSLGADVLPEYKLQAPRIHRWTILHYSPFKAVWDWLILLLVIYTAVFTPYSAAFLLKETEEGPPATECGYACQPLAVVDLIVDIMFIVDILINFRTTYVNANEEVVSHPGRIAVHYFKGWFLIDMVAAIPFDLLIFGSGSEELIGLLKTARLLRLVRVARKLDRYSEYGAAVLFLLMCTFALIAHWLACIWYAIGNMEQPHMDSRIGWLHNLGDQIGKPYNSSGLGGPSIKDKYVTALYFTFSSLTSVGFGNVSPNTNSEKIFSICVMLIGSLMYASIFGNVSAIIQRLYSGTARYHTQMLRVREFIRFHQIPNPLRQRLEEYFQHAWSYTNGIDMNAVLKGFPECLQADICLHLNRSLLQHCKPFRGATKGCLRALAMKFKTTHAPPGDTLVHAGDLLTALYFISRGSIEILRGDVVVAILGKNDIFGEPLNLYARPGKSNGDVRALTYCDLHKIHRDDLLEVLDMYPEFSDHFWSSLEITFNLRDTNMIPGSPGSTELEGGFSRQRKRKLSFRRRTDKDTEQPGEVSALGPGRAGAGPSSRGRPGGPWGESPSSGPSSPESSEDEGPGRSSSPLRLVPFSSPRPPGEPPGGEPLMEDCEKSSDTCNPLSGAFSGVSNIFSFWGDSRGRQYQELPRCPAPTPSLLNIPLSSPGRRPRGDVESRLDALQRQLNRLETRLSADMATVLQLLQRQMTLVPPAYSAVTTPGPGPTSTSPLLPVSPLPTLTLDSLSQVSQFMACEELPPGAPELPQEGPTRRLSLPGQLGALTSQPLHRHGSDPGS
Thyroid hormone receptor beta (Homo sapiens), sequence (P10828 whole entry, looked up): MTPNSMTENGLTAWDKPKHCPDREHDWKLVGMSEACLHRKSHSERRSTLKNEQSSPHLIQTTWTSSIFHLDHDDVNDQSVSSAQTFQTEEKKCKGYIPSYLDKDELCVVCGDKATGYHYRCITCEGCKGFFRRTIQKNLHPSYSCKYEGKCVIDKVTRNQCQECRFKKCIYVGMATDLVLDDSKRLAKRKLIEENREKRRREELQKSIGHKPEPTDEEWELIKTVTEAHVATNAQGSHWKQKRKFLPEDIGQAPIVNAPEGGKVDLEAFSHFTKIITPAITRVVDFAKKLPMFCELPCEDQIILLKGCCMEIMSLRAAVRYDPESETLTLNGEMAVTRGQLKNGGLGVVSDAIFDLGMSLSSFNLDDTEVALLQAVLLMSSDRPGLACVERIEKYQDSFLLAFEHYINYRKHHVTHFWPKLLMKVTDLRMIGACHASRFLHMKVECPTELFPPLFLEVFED
Luciferin 4-monooxygenase (Photinus pyralis), sequence (P08659 whole entry, looked up): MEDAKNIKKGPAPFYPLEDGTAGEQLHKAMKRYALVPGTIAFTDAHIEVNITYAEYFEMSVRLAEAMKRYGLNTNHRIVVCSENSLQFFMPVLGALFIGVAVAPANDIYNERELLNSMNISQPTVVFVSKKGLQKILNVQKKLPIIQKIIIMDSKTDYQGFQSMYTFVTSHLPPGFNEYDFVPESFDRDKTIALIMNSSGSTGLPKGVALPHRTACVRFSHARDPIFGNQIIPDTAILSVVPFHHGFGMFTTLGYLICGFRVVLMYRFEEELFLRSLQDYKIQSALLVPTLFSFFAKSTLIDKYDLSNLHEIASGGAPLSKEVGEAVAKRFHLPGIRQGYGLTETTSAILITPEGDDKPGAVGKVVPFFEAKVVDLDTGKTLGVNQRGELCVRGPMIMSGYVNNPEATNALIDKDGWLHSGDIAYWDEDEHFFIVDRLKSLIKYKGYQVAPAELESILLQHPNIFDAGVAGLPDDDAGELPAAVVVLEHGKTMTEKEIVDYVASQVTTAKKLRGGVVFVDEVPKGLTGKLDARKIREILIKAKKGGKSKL
Vitamin D3 receptor (Homo sapiens), sequence (P11473 whole entry, looked up): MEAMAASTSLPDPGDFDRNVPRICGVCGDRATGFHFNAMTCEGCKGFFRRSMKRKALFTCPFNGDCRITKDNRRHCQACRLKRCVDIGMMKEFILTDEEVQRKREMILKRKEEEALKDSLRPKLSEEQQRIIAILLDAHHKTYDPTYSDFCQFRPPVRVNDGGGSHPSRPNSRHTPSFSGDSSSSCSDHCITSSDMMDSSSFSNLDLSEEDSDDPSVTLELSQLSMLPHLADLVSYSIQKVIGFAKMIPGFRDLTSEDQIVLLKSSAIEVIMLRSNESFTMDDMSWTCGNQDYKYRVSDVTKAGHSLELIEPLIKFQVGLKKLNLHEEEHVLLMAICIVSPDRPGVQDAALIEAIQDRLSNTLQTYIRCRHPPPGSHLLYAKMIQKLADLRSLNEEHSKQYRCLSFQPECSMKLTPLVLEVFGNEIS
Peroxisome proliferator-activated receptor gamma (Homo sapiens), sequence (P37231 whole entry, looked up): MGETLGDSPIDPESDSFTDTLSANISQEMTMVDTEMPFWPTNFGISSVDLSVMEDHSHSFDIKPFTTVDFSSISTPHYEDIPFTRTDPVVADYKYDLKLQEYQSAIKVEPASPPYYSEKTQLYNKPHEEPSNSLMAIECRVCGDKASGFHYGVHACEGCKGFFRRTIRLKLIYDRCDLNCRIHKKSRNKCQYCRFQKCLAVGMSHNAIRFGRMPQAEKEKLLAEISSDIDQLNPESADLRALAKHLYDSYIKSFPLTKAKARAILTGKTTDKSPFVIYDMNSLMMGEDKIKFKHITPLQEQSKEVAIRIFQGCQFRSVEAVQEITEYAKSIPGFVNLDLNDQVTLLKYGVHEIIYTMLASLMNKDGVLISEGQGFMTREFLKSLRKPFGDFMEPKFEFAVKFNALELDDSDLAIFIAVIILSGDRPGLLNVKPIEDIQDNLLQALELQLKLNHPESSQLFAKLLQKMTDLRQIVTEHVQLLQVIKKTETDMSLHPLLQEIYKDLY
Retinoic acid receptor RXR-alpha (Homo sapiens), sequence (P19793 whole entry, looked up): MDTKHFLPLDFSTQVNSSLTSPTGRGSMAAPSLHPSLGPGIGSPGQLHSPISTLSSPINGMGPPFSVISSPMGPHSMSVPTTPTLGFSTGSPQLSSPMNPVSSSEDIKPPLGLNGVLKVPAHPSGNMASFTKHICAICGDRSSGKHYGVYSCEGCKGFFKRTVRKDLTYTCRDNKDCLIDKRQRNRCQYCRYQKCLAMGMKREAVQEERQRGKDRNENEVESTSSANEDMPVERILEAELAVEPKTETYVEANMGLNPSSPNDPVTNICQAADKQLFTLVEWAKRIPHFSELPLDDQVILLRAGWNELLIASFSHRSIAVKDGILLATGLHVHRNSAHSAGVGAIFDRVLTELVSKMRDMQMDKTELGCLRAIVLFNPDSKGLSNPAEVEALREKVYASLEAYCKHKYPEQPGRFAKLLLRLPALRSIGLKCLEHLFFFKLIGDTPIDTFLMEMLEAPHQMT

Take `CC(C)NCC(O)c1ccc(O)c(O)c1` (centres undefined): in test [1], the outcome was inactive.
Take `Oc1cc(Cl)ccc1Oc1ccc(Cl)cc1Cl`: the activation in test [2] is -14.4% (inactive). For the same compound, the outcome in test [1], in test [4], in [5], in [7], in test [8] and in test [9] was inactive. For the same compound, the values for the max response in test [3] and in test [10] were 38.5% and -6.33%, respectively. Also, the Potency entry in [6], in [12] and in test [13] was “inactive” each time. Further, in test [11], the Potency is 44.7 µM (active).
On to `OC(Cn1cncn1)(Cn1cncn1)c1ccc(F)cc1F`, for which, in [1], the result was inactive.
As to `C=C(C)[C@H]1Cc2c(ccc3c2O[C@@H]2COc4cc(OC)c(OC)cc4[C@@H]2C3=O)O1`, the activation in test [2] is -11.8% (inactive). The Potency is 44.7 µM (active) in test [6] and 20 µM (active) in test [11]. Besides, the outcome in test [9] was inactive. Further, the max response in [10] amounted to 12.4%. Moreover, the Potency result in test [12] and in test [13] was “inactive” each time.
Take `C[C@]12C/C(=C/O)C(=O)C[C@@H]1CC[C@@H]1[C@@H]2CC[C@@]2(C)[C@H]1CC[C@]2(C)O`: the activation in test [2] is -7.95% (inactive). Besides, the result in test [8] and in [9] was inactive. The Potency result in test [12] and in test [13] was “inactive” each time.
As to `Clc1ccc(COC(Cn2ccnc2)c2ccc(Cl)cc2Cl)cc1` (centres undefined), the activation in test [2] is 9.41% (inactive). In addition, the result in test [1] was inactive.
As to `C[C@H]1O[C@@H](O[C@H]2[C@@H](O)C[C@H](O[C@H]3[C@@H](O)C[C@H](O[C@H]4CC[C@@]5(C)[C@H](CC[C@@H]6[C@@H]5CC[C@]5(C)[C@@H](C7=CC(=O)OC7)CC[C@]65O)C4)O[C@@H]3C)O[C@@H]2C)C[C@H](O)[C@@H]1O`, in test [2], the activation was -14.2% (inactive). In [14], the Potency is 0.355 µM (active). Also, in test [9], the result was inactive.
Turning to `COc1cccc2c1C(=O)c1c(O)c3c(c(O)c1C2=O)C[C@@](O)(C(=O)CO)C[C@@H]3O[C@H]1C[C@H](N)[C@H](O)[C@H](C)O1`, in test [1], the outcome was inactive.
Still for that read-out and setting: for `Clc1ccc(C(c2ccccc2Cl)C(Cl)Cl)cc1` (centres undefined) the value was “inactive”.
